Counter-ions that a name gives are not always drawn.
Test system: K562 SF3B1 K700E vs K562 SF3B1 WT
Test: surviving fraction ratio K562 SF3B1 K700E / K562 SF3B1 WT (each relative to DMSO); higher = less selective killing of SF3B1 K700E cells
Conditions: 5 days
Outline: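 Isogenic K562 cells carrying an engineered SF3B1 hotspot allele and matched SF3B1 wild-type cells were screened against an in-house 80-compound library in 384-well plates. Plates were seeded at 250 cells per well, and compounds were added 24 h later at 0.5, 1, 5, 10, 50, 100, 500 and 1,000 nM, with continuous culture for 5 d. Viability was read by CellTiter-Glo. The value is the mutant-to-wild-type ratio of surviving fractions, each normalised to DMSO.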

Row | SMILES | surviving fraction ratio K562 SF3B1 K700E / K562 SF3B1 WT (0.5nM) | surviving fraction ratio K562 SF3B1 K700E / K562 SF3B1 WT (1nM) | surviving fraction ratio K562 SF3B1 K700E / K562 SF3B1 WT (5nM) | surviving fraction ratio K562 SF3B1 K700E / K562 SF3B1 WT (10nM) | surviving fraction ratio K562 SF3B1 K700E / K562 SF3B1 WT (50nM) | surviving fraction ratio K562 SF3B1 K700E / K562 SF3B1 WT (100nM) | surviving fraction ratio K562 SF3B1 K700E / K562 SF3B1 WT (500nM) | surviving fraction ratio K562 SF3B1 K700E / K562 SF3B1 WT (1000nM)
1 | CC[C@@H](C(=O)[C@@H](C)[C@@H](O)[C@H](C)[C@@H]1O[C@@H]([C@@H](CC)C(=O)O)CC[C@@H]1C)[C@H]1O[C@]2(C=C[C@@H](O)[C@]3(CC[C@@](C)([C@H]4CC[C@](O)(CC)[C@H](C)O4)O3)O2)[C@H](C)C[C@@H]1C [salinomycin] | 0.921 | 0.999 | 0.871 | 1.27 | 0.88 | 0.831 | 0.898 | 1.16
2 | Oc1nc(-c2ccc(C(F)(F)F)cc2)nc2c1CSCC2 | 1.15 | 0.906 | 0.867 | 0.822 | 1.35 | 1.11 | 1.15 | 0.958
3 | COc1ccc(-c2cc3c(C)nc(N)nc3n([C@H]3CC[C@H](OCCO)CC3)c2=O)cn1 | 1.06 | 1.14 | 0.92 | 1 | 0.958 | 0.868 | 1.37 | 1.58
4 | CC(=O)c1c(C)c2cnc(Nc3ccc(N4CCNCC4)cn3)nc2n(C2CCCC2)c1=O | 0.861 | 0.89 | 0.743 | 0.796 | 0.826 | 0.882 | 0.849 | 0.864
5 | CCN(CC)CCNC(=O)c1c(C)[nH]c(/C=C2\C(=O)Nc3ccc(F)cc32)c1C [sunitinib] | 1.09 | 1.08 | 0.928 | 1.33 | 0.86 | 1.2 | 0.73 | 0.857
6 | CCn1c(C(=O)N(C2CC2)C2CC2)cc2c3c(ncn3C)c(Nc3cc(C)n(C)n3)nc21 | 0.923 | 0.951 | 1 | 0.938 | 0.82 | 0.801 | 0.844 | 0.893
7 | Cc1ccc(-c2cc(C(F)(F)F)nn2-c2ccc(S(N)(=O)=O)cc2)cc1 [celecoxib] | 0.751 | 0.819 | 0.804 | 0.813 | 0.673 | 0.736 | 0.79 | 0.698
8 | Cn1cc(C2=Nc3cc(NC(=O)C(N)C4CCCCC4)cc4c3C2=CNNC4=O)cn1 (centres undefined) | 0.884 | 0.979 | 0.826 | 0.834 | 0.992 | 0.621 | 0.815 | 1.88
9 | CNC(=O)c1ccc(N2C(=S)N(c3ccc(C#N)c(C(F)(F)F)c3)C(=O)C2(C)C)cc1F | 0.896 | 0.933 | 0.864 | 1.07 | 0.871 | 0.847 | 0.769 | 0.98
10 | Nc1ccn([C@@H]2O[C@H](CO)[C@@H](O)C2(F)F)c(=O)n1 [gemcitabine.HCl] | 0.839 | 0.772 | 0.465 | 0.491 | 0.901 | 1.16 | 1.1 | 1.16
11 | CS(=O)(=O)CCNCc1ccc(-c2ccc3ncnc(Nc4ccc(OCc5cccc(F)c5)c(Cl)c4)c3c2)o1 [lapatinib] | 0.726 | 0.755 | 0.828 | 0.669 | 0.99 | 0.906 | 0.898 | 0.665
12 | COc1cc2nccc(Oc3ccc(NC(=O)NC4CC4)c(Cl)c3)c2cc1C(N)=O [Lenvatinib] | 0.728 | 0.787 | 0.763 | 0.755 | 0.815 | 0.834 | 0.71 | 0.674
13 | CN(C)C/C=C/C(=O)Nc1cc2c(Nc3ccc(F)c(Cl)c3)ncnc2cc1O[C@H]1CCOC1 | 0.936 | 1.06 | 0.796 | 0.769 | 0.795 | 0.679 | 0.666 | 0.915

Reference: the supplement of paper PMC10412459
